Compounds with a hit are over-represented: about 4% of the library has one in this group of screens.
Anthrax LF prot = blocks Bacillus anthracis lethal factor protease | P15917 | 360,000 compounds, 0.12% hits | multiplex microsphere protease cleavage assay, LF | inhibition, % at 10 µM | AID 588501; also: plate controls were buffer without enzyme for full effect and enzyme alone for no effect
BoNT-A LC inh2 = inhibitors of Botulinum neurotoxin A light chain protease | multiplex microsphere protease substrate cleavage, flow cytometry | inhibition, % at 10 µM | 360,000 compounds, 0.17% hits | AID 588499; also: plate controls were buffer without enzyme for full effect and enzyme alone for no effect
BoNT F protease = blocks Botulinum neurotoxin F light chain protease; Multiplex microsphere protease cleavage assay, flow cytometry; inhibition, % at 10 µM; 360,000 compounds, 0.22% hits; AID 588497; in the data active = inhibition above about 35%, passing the limit was not always enough; inconclusive = no clear call, values can overlap the other calls; also: plate controls were buffer without enzyme for full effect and enzyme alone for no effect
MazF activator = increases E. coli MazEF RNase cleavage of RNA; P0AE70; AID 504720; 350,000 compounds, 0.32% hits; FAM/BHQ RNA-DNA oligo cleavage fluorescence, 5 h; activation, % at 20 µM; in the data active = activation above about 50%
Target sequence (P0AE70 whole entry, looked up): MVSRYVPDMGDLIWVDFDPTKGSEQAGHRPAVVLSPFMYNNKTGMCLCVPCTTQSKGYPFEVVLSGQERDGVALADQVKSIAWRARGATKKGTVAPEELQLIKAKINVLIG
Bead autofluor = compound fluorescence in toxin protease inhibitor counterscreen; compound autofluorescence counterscreen, microsphere flow cytometry; stronger effect = higher value; 360,000 compounds, 3.1% hits; fluorescence intensity (test concentration not listed); in the data active = fluorescence intensity above about 16000; inconclusive = no clear call, values can overlap the other calls
DUSP3 inh = inhibitors of human VHR1 phosphatase (DUSP3); P51452; AID 1654; 290,000 compounds, 0.52% hits; recombinant VHR phosphatase, pNPP absorbance; inhibition, % at 13.3 µM; in the data active = inhibition above about 50%
Target sequence (P51452 whole entry, looked up): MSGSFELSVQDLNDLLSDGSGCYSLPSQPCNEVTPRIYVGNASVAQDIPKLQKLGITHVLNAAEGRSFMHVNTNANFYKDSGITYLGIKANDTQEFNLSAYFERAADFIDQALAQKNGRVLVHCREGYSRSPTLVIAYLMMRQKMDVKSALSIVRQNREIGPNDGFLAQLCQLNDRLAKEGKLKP
The depositor's hits bear a star. Rule as the data show it, unless noted: active = inhibition above about 30%; inconclusive = no clear call, values can overlap the other calls; inactive = below that.

Results for Cc1cc(C)n(CC(C)NCc2cn[nH]c2-c2ccc(C)c(C)c2)n1 (stereo not given) ?
Anthrax LF prot: -4.4; BoNT-A LC inh2: -5.2; BoNT F protease: 13.0; MazF activator: -2.9; Bead autofluor: 28071*; DUSP3 inh: 48.7

What do the screens show for `COc1ccccc1NC(=O)C(=N\O)/C(C)=N/O`?
Anthrax LF prot: -3.2; BoNT-A LC inh2: 0.2; BoNT F protease: 1.4; MazF activator: -3.9; Bead autofluor: 2317; DUSP3 inh: -1.5

How did O=C(Nc1nc(COc2ccccc2)cs1)C12CC3CC(CC(C3)C1)C2 do in these assays?
Anthrax LF prot: -1.6; BoNT-A LC inh2: -6.5; BoNT F protease: -5.6; MazF activator: 0.0; Bead autofluor: 24492*; DUSP3 inh: -14.3

Results for Cn1c(=O)c2cc(S(=O)(=O)NC(Cc3ccccc3)C(=O)NCc3ccco3)ccc2n(C)c1=O (stereo not given) ?
Anthrax LF prot: 6.5; BoNT-A LC inh2: 0.4; BoNT F protease: -4.7; MazF activator: -4.6; Bead autofluor: 5559; DUSP3 inh: 10.7

What do the screens show for `COc1ccc(N(CC(O)CN2C(=O)NC(C)(C)C2=O)S(=O)(=O)c2ccccc2)cc1` (stereo not given)?
Anthrax LF prot: -0.5; BoNT-A LC inh2: -0.7; BoNT F protease: -1.5; MazF activator: -1.1; Bead autofluor: 23290*; DUSP3 inh: -8.1

How did COc1ccc(O)c(CN2CCCC(N3CCN(c4ccccc4OC)CC3)C2)c1 (stereo not given) do in these assays?
Anthrax LF prot: -13.3; BoNT-A LC inh2: 1.5; BoNT F protease: inconclusive; MazF activator: 10.4; Bead autofluor: 3068; DUSP3 inh: 20.7

How did CC(C)Sc1nc(C(F)(F)F)cc(=O)n1-c1ccccc1 do in these assays?
Anthrax LF prot: 0.7; BoNT-A LC inh2: inconclusive; BoNT F protease: -0.8; MazF activator: 0.1; Bead autofluor: 20162*; DUSP3 inh: 0.8

What do the screens show for `O=C(CCl)NCc1c(Cl)cccc1-n1cccc1`?
Anthrax LF prot: 2.6; BoNT-A LC inh2: -0.1; BoNT F protease: -3.1; MazF activator: 5.2; Bead autofluor: 22575*; DUSP3 inh: 23.5

What do the screens show for `Cc1ccc(C2(c3ccccc3)NC(=O)N(CC(=O)NC3CCCCC3)C2=O)cc1C` (stereo not given)?
Anthrax LF prot: -2.5; BoNT-A LC inh2: -0.9; BoNT F protease: 8.3; MazF activator: -0.2; Bead autofluor: 5898

How did Clc1ccc(C[n+]2csc3ccccc32)cc1 do in these assays?
Anthrax LF prot: -2.4; BoNT-A LC inh2: 0.3; BoNT F protease: -6.2; MazF activator: -32.7; Bead autofluor: 2210; DUSP3 inh: 44.9

How did CNc1oc(Cc2cccc3ccccc23)nc1C#N do in these assays?
Anthrax LF prot: -4.4; BoNT-A LC inh2: -3.8; BoNT F protease: -4.5; MazF activator: -7.8; Bead autofluor: 17571*; DUSP3 inh: 15.3

Results for CCn1c(=O)cc(SCC(=O)N2CCC(C)CC2)c2ccccc21 ?
Anthrax LF prot: -0.3; BoNT-A LC inh2: inconclusive; BoNT F protease: 3.5; MazF activator: -2.5; Bead autofluor: 15393; DUSP3 inh: 10.4

What do the screens show for `CCCCCCCCCS(=O)(=O)N/N=C/c1cccc([N+](=O)[O-])c1`?
Anthrax LF prot: -2.0; BoNT-A LC inh2: 3.4; BoNT F protease: 0.9; MazF activator: 2.4; Bead autofluor: 19668*; DUSP3 inh: 8.7

How did O=C(CSc1nc(-c2ccccc2)c(-c2ccccc2)o1)Nc1nnc(-c2ccccc2)s1 do in these assays?
Anthrax LF prot: -2.4; BoNT-A LC inh2: 0.8; BoNT F protease: -1.6; MazF activator: -2.0; Bead autofluor: 22803*; DUSP3 inh: 37.3

Results for COC(=O)c1ccc(C(=O)OC)c(NC(=O)Oc2ccccc2)c1 ?
Anthrax LF prot: 0.0; BoNT-A LC inh2: 0.7; BoNT F protease: -4.3; MazF activator: 5.8; Bead autofluor: 2373; DUSP3 inh: 4.6

Results for Clc1ccc(SCc2nc3ccccc3[nH]2)cc1 ?
Anthrax LF prot: 0.5; BoNT-A LC inh2: inconclusive; BoNT F protease: 0.6; MazF activator: 2.5; Bead autofluor: 21863*; DUSP3 inh: 10.6

Results for C=CCOc1c(Br)cc(CNc2ccc(NC(=O)C(C)C)c(OC)c2)cc1OC ?
Anthrax LF prot: -8.6; BoNT-A LC inh2: inconclusive; BoNT F protease: 4.8; MazF activator: 7.2; Bead autofluor: 20313*; DUSP3 inh: 26.1

How did COC(=O)CCC(=O)Nc1ccc(S(=O)(=O)Nc2cc(OC)nc(OC)n2)cc1 do in these assays?
Anthrax LF prot: -2.7; BoNT-A LC inh2: -2.1; BoNT F protease: -3.1; MazF activator: -3.5; Bead autofluor: 3679; DUSP3 inh: 39.7

How did CCOC(=O)CSc1nc2c(sc(=S)n2-c2ccccc2)c(=O)n1-c1ccc(OC)cc1OC do in these assays?
Anthrax LF prot: 4.8; BoNT-A LC inh2: -1.2; BoNT F protease: 18.7; MazF activator: -0.6; Bead autofluor: 3101; DUSP3 inh: 52.6*

What do the screens show for `CCOC(=O)c1ccc(-c2ccc(N3C(c4ccsc4)=Cc4ccc(F)cc4C3c3c[nH]c4ccc(C#N)cc34)cc2)cc1F` (stereo not given)?
Anthrax LF prot: -6.7; BoNT-A LC inh2: 2.1; BoNT F protease: 2.5; Bead autofluor: 5914

What do the screens show for `Nc1nnc(C(=O)c2ccccc2N)s1`?
Anthrax LF prot: -0.5; BoNT-A LC inh2: -1.7; BoNT F protease: -3.1; MazF activator: 4.1; Bead autofluor: 21252*

Results for CC(=O)N(c1cccc(Br)c1)c1nc(C)cc(C)c1C#N ?
Anthrax LF prot: -1.1; BoNT-A LC inh2: 1.9; BoNT F protease: inconclusive; MazF activator: -4.1; Bead autofluor: 3893; DUSP3 inh: -4.3

What do the screens show for `Cc1nonc1NC(=O)CSc1nc2cc(Cl)ccc2c2c1CCCC2`?
Anthrax LF prot: -2.0; BoNT-A LC inh2: 0.1; BoNT F protease: -5.5; MazF activator: -5.3; Bead autofluor: 10977; DUSP3 inh: 18.0

Results for COc1ccc(/C=N/n2c(SC)nnc2-c2ccccc2)c(OC)c1OC ?
Anthrax LF prot: -3.2; BoNT-A LC inh2: 0.8; BoNT F protease: 4.5; MazF activator: -3.1; Bead autofluor: 2860; DUSP3 inh: -16.6

How did Cc1ccc(S(=O)(=O)CCC(=O)OCC(=O)N2CC(=O)Nc3ccccc32)cc1 do in these assays?
Anthrax LF prot: -5.9; BoNT-A LC inh2: -0.9; BoNT F protease: -3.3; MazF activator: -2.5; Bead autofluor: 22432*; DUSP3 inh: -10.1

Results for CCCOc1ccc(C2C(=O)N(C3CCCCC3)CC(=O)N2C2CC2)cc1OC (stereo not given) ?
Anthrax LF prot: -1.7; BoNT-A LC inh2: -1.9; BoNT F protease: -3.3; MazF activator: -2.2; Bead autofluor: 20615*; DUSP3 inh: 39.1

What do the screens show for `Cc1ccc(Cn2c(C(C)Nc3nc(-c4ccc(F)cc4)cs3)nc3cc(Cl)c(Cl)cc32)cc1` (stereo not given)?
Anthrax LF prot: -11.9; BoNT-A LC inh2: -1.0; BoNT F protease: -3.2; MazF activator: -29.6; Bead autofluor: 3119

What do the screens show for `COC(=O)c1ccc(NS(=O)(=O)c2ccc(OC)cc2)cc1`?
Anthrax LF prot: -0.9; BoNT-A LC inh2: inconclusive; BoNT F protease: 0.5; MazF activator: 5.0; Bead autofluor: 22817*; DUSP3 inh: -0.9

Source: PubChem
